IDE exosite FP = insulin-degrading enzyme (human) exo-site inhibition. P14735. 17,000 tested, 6.3% active. z-score at 20 µM. purified IDE, FL-6b probe fluorescence polarization; hits give low values;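 active = z-score of -3 or lower, meaning strong loss of probe binding signal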;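 note: His-tagged human IDE residues 42-1019 made in E. coli with 30 nM FL-6b probe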
Target sequence (P14735 42-1019 limits assumed): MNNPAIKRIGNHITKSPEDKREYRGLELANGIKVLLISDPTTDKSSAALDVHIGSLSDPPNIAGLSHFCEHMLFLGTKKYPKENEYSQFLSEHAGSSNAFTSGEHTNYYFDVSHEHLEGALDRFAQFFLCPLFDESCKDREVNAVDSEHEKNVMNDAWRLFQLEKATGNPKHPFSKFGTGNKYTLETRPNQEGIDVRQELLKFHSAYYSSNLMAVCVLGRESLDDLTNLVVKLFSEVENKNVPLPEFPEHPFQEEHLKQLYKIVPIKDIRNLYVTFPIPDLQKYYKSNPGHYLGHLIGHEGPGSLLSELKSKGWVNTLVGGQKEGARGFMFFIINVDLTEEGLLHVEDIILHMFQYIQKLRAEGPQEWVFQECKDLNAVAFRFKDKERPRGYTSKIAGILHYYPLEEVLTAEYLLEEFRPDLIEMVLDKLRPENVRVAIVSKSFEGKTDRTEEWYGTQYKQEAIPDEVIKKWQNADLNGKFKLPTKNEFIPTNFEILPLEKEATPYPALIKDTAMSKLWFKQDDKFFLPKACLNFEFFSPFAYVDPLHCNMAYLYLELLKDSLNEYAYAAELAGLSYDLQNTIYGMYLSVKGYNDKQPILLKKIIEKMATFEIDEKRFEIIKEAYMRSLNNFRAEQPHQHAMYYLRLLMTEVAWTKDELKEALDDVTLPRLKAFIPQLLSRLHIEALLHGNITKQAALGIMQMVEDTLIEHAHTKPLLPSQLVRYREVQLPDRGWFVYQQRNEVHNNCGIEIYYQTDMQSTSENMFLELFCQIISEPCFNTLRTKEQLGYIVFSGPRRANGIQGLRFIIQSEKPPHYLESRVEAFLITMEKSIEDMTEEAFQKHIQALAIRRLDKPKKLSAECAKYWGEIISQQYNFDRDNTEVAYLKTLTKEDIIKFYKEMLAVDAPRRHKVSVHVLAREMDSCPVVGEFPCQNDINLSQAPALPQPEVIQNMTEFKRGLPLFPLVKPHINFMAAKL
* hit, by the source's call; ! = not confirmed by another sample. This excerpt belongs to a sample that is enriched for hits.

SMILES	IDE exosite FP
O=C(Nc1ccc(F)cc1)N1CC(=O)N2[C@@H](CO)[C@@H](c3ccc(-c4cccc(F)c4)cc3)[C@@H]2C1	-1.3
N#C[C@H]1[C@H](c2ccc(C3=CCCC3)cc2)[C@H](CO)N1c1nc(-c2ccccc2)cs1	3.7
O=C(CC1CC1)N1CC(=O)N2[C@@H](CO)[C@H](c3ccc(C#Cc4ccccc4)cc3)[C@@H]2C1	-11*
O=C(NC1CCCC1)N1CC(=O)N2[C@H](CO)[C@H](c3ccc(-c4cccnc4)cc3)[C@H]2C1	-3
CO[C@H]1CN(C)C(=O)c2cc(NS(C)(=O)=O)ccc2OC[C@H](C)N(C(=O)C2CCOCC2)C[C@H]1C	0.95
CS(=O)(=O)N1CC(=O)N2[C@H](CO)[C@H](c3ccc(C#CCc4ccccc4)cc3)[C@@H]2C1	0.97
CC(C)C#Cc1ccc([C@@H]2[C@H](CO)N3C(=O)CN(C(=O)c4ccccn4)C[C@@H]23)cc1	-0.085
C(=C\c1ccc(C2[C@@H]3CN(Cc4cccnc4)C[C@H]2N3)cc1)/c1ccccc1 (some centres not stated)	-4.8*!
COCC#Cc1ccc([C@@H]2[C@H](C#N)N(C(=O)Cc3ccccc3)[C@H]2CO)cc1	-0.27
Cc1ccccc1-c1ccc([C@H]2[C@@H](CO)N3CCCCN(C(=O)Nc4ccc(F)cc4)C[C@H]23)cc1	-7.1*
Cc1cccc(-c2ccc([C@H]3[C@@H](CO)N4CCCCN(C(=O)NC(C)C)C[C@H]34)cc2)c1	-13*
COCC(=O)N1CC(=O)N2[C@H](CO)[C@H](c3ccc(C#Cc4cccnc4)cc3)[C@H]2C1	2
CCC(=O)N1CCCCN2[C@H](CO)[C@H](c3ccc(/C=C/c4ccccc4)cc3)[C@@H]2C1	-7.3*
CC(C)(C)[S@@](=O)N1Cc2cc(C(=O)N[C@H]3CCN(Cc4ccccc4)C3)nc(-c3cccc(-c4cccnc4)c3)c2[C@H]1CCO	2.3
COc1cc(CN2CC3(CN(C(=O)CN4CCOCC4)C3)c3c(n(C)c4cc(OC)ccc34)[C@H]2CO)cc(OC)c1	-0.49
O=C(NC[C@@H]1[C@@H](c2ccccc2)[C@@H](CO)N1C(=O)Cc1cccnc1)C1CCC1	0.45
Cc1cccc(-c2ccc([C@H]3[C@H](CO)N4CCCCN(S(=O)(=O)c5cccc(C)c5)C[C@@H]34)cc2)c1	1.1
CCCNC(=O)N1CC(=O)N2[C@H](CO)[C@@H](c3ccc(-c4cccc(C)c4)cc3)[C@@H]2C1	-22*
CCC(=O)N1CCCCN2[C@H](CO)[C@@H](c3ccc(C#Cc4cccnc4)cc3)[C@@H]2C1	-5.2*
OC[C@@H]1[C@H](c2ccccc2)C2(CN(CCC(F)(F)F)C2)N1Cc1nccs1	0.082
O=C(Cc1ccccn1)N1CC(=O)N2[C@H](CO)[C@H](c3ccc(C#CC4CC4)cc3)[C@H]2C1	2.2
CC(C)C#Cc1ccc([C@@H]2[C@H]3CN(S(=O)(=O)c4ccccc4)CC(=O)N3[C@H]2CO)cc1	-0.016
CN1C(=O)c2cc(NC(=O)c3cccc(F)c3)ccc2OC[C@H]2O[C@H](CC(=O)NCC3CCCCC3)CC[C@H]21	-3.2*!
C[C@H](CO)N1C[C@H](C)[C@H](CN(C)S(C)(=O)=O)OCCCC[C@H](C)Oc2ccc(NC(=O)NC3CCCCC3)cc2C1=O	0.17
O=C(c1ccccn1)N1CC(=O)N2[C@H](C1)[C@H](c1ccc(-c3cccc(F)c3)cc1)[C@@H]2CO	3.1
SMILES	IDE exosite FP
O=C(Nc1cccc(Cl)c1)N[C@@H]1CC[C@H](CCn2cc(Cc3ccccc3)nn2)O[C@@H]1CO	-0.79
CCCNC(=O)N1CC(=O)N2[C@H](CO)[C@H](c3ccc(-c4ccc(F)cc4)cc3)[C@@H]2C1	0.28
CN(C)C(=O)c1ccc(-c2ccccc2[C@H]2[C@@H](CO)N(C(=O)C3CC3)[C@H]2C#N)cc1	-0.42
N#C[C@H]1[C@@H](c2ccccc2)[C@H](CO)N1S(=O)(=O)c1ccc(F)cc1	2.8
COc1cccc(-c2ccccc2[C@H]2[C@@H](C#N)N(C(=O)Cc3ccccc3)[C@@H]2CO)c1	-1.6
Cc1ccccc1S(=O)(=O)N1[C@@H](C#N)[C@@H](c2ccc(-c3ccccc3)cc2)[C@@H]1CO	1.8
C[C@H](NC(=O)C[C@H]1C=C[C@@H](NS(=O)(=O)c2cccc(F)c2)[C@H](CO)O1)c1ccccc1	2.2
OC[C@@H]1[C@H](c2ccc(-c3cccc(F)c3)cc2)[C@H]2CN(Cc3cncnc3)CCCCN12	-0.54
COc1cccc(C#Cc2ccc([C@@H]3[C@H](CO)N4C(=O)CN(S(=O)(=O)c5ccccc5C)C[C@@H]34)cc2)c1	0.75
Cc1cccc(-c2ccc(C3[C@@H]4CN(Cc5cccc(F)c5)C[C@H]3N4)cc2)c1 (some centres not stated)	-0.44
COCC(=O)N1CCCCN2[C@@H](CO)[C@H](c3ccc(C#Cc4ccc(OC)cc4)cc3)[C@@H]2C1	-3.1*
COc1cccc(C#Cc2ccc([C@@H]3[C@@H](CO)N4C(=O)CN(C(=O)c5ccccc5)C[C@H]34)cc2)c1	0.1
N#C[C@H]1[C@@H](c2ccccc2)[C@H](CO)N1C(=O)C1CCCC1	4.6
O=C(c1cccnc1)N1CC(=O)N2[C@@H](CO)[C@H](c3ccc(/C=C/c4ccccc4)cc3)[C@@H]2C1	-15*
COCC#Cc1ccc([C@H]2[C@@H](CO)N3C(=O)CN(C(=O)CN4CCOCC4)C[C@H]23)cc1	1
CCCC#Cc1ccc([C@@H]2[C@@H](CO)N3C(=O)CN(S(=O)(=O)c4ccccc4C)C[C@H]23)cc1	-1.6
N#C[C@H]1[C@@H](c2ccc(-c3cccnc3)cc2)[C@@H](CO)N1C(=O)C1CCOCC1	-3*
COCC(=O)N1CC2(C1)CN(C(=O)NC1CCCC1)[C@@H](CO)c1c2c2ccc(OC)cc2n1C	1.3
CCNC[C@@H]1[C@H](c2ccccc2)[C@H](CO)N1C(=O)Cc1ccccn1	0.68
O=C(C1CCCCC1)N1CC(=O)N2[C@@H](CO)[C@@H](c3ccc(-c4ccccc4F)cc3)[C@@H]2C1	-1.4
O=C(c1ccc(F)cc1)N1CCCCN2[C@@H](CO)[C@@H](c3ccc(/C=C/c4ccccc4)cc3)[C@@H]2C1	-0.79
COc1ccccc1-c1ccc([C@H]2[C@H](C#N)N[C@@H]2CO)cc1	-12*
Cc1cccc(-c2ccc([C@@H]3[C@H](CO)N4CCCCN(C(=O)c5cccnc5)C[C@@H]34)cc2)c1	-1.4
OC[C@H]1[C@H](c2ccc(/C=C/c3ccccc3)cc2)[C@H]2CN(Cc3cccnc3)CCCCN21	-1.9
CN(C)CC(=O)N1[C@@H](C#N)[C@H](c2ccc(-c3ccccc3F)cc2)[C@@H]1CO	-4.5*
COc1cccc(-c2ccccc2[C@@H]2[C@H](C#N)N(C(=O)Cc3ccccc3)[C@H]2CO)c1	0.95
O=C1CN(S(=O)(=O)Cc2ccccc2)C[C@@H]2[C@H](c3ccc(C#Cc4ccccc4)cc3)[C@H](CO)N12	-3.5*
COc1ccc(-c2ccc([C@@H]3[C@@H](CO)N4C(=O)CN(C(=O)c5ccc6c(c5)OCO6)C[C@H]34)cc2)cc1	0.31
CC(C)NC(=O)N1CC(=O)N2[C@H](C1)[C@@H](c1ccc(C#CCN(C)C)cc1)[C@@H]2CO	4.1
O=C(C[C@@H]1C[C@H]2c3cc(NC(=O)CC4CC4)ccc3O[C@H]2[C@H](CO)O1)NCC1CC1	1.1
